Screening data deposited in PubChem BioAssay by National Center for Advancing Translational Sciences (NCATS).
12-LOX inh = Primary qHTS assay for inhibitors of human arachidonate 12S-lipoxygenase (ALOX12): Round 2. Polyunsaturated fatty acid lipoxygenase ALOX12 (Homo sapiens), P18054. purified 12hLO, xylenol orange hydroperoxide absorbance. Potency, µM (highest dose often 108 µM), hits mostly inhibitors. actives 1.1% (n = 580,000)
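Hydroperoxide product was detected by ferrous iron/xylenol orange as the 573 to 405 nm absorbance ratio. Arachidonic acid at 40 uM (final) was turned over for 30 min at room temperature by 150 nM human 12hLO, pH 7.0 Hepes buffer, after 15 min compound preincubation.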
Sfp PPTase inh = qHTS Assay for Inhibitors of Bacillus subtilis Sfp phosphopantetheinyl transferase (PPTase); 4'-phosphopantetheinyl transferase ffp (Bacillus subtilis), Q9F4F7; actives 3.5% (n = 310,000); Biochemical Sfp PPTase activity, qHTS; Potency, µM, usual class: inhibitors;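 note: the enzyme is Sfp with the accession as filed and its product quenches rhodamine fluorescence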
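Buffer: 50 mM Hepes-Na pH 7.6, 10 mM MgCl2, 0.01% Nonidet P-40, 0.01% BSA. Enzyme 15 nM, pre-exposed to compound 15 min; substrates then added and fluorescence change tracked over 30 min.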
PLK1 PBD block = qHTS for Inhibitors of PLK1-PDB (polo-like kinase 1 - polo-box domain): Primary Screen | Serine/threonine-protein kinase PLK1 (Homo sapiens), P53350 | Potency, µM, usual class: inhibitors | Plk1 PBD binding of FITC phosphopeptide, fluorescence polarization | actives 2.8% (n = 360,000); note: series mostly up to about 57 µM; nearly all actives have a fitted effect of over 65% in size
Target sequence (P53350 whole entry, looked up, the tested form may be a part): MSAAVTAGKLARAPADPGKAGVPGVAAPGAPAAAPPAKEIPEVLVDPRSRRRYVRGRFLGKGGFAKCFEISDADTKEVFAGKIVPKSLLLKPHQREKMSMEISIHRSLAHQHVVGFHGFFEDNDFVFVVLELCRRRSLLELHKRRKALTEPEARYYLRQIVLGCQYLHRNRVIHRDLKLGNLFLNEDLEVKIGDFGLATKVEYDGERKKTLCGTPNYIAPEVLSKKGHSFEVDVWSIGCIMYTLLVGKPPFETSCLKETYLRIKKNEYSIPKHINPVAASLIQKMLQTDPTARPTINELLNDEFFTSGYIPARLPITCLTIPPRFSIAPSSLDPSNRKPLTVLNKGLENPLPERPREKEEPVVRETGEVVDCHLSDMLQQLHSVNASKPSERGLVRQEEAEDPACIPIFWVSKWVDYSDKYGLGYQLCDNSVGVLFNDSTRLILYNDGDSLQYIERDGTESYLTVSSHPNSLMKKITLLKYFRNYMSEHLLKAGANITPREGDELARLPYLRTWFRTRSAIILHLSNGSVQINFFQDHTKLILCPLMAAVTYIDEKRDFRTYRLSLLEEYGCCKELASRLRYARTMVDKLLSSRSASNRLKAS
VDR inhibitor = Inhibitors of the vitamin D receptor (VDR): qHTS. actives 0.93% (n = 400,000). VDR-SRC2-3 peptide fluorescence polarization, 2 h. Potency, µM, usual class: inhibitors. AID 504847, 2011. Vitamin D3 receptor (Homo sapiens), P11473
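Two reagent solutions held at 4 deg C in the dark were dispensed, compounds pinned at 23 nl, and the mixture incubated 2 h at room temperature. Read-out: fluorescence polarization of VDR–SRC2-3 peptide binding.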
Hits are given with their value; i = inactive; ? = inconclusive; nt = not tested or not shown; ! = repeats disagree. The list is not random: actives were taken first. Their share in the collection is about 4.2%. Calls come from the whole dose curve; as a rule, active = well fitted curve in the direction sought with a large enough effect; inconclusive = small, poorly fitted or top-dose-only effect, or another doubt; inactive = no such curve, though single readings can be large; an effect the other way counts as inactive or inconclusive.

SMILES	12-LOX inh	Sfp PPTase inh	PLK1 PBD block	VDR inhibitor
Oc1c(I)cc(I)c2cccnc12	32µM!	50µM!	?	35µM!
COc1c(C(=O)NC(=S)Nc2nnn(C)n2)cc2ccccc2c1Br	i	i	i	i
Cc1ccc(-c2cc(C(=O)NCc3ccccn3)c3ccccc3n2)cc1C	i	?	23.8µM	?
CC(C)(C)NC(=O)C(c1cc2ccccc2o1)n1c(=O)c(-c2ccco2)nc2ccccc21 (configuration not stated)	?	nt	i	nt
CCC(C)(C)NC(=O)C(C)Sc1ccc(O)cc1 (configuration not stated)	i	nt	nt	nt
O=c1c2ccc(F)cc2sn1-c1ccccc1	0.35µM	nt	3.4µM	nt
CCOC(=O)c1c(C)[nH]c(C(=O)COC(=O)c2cc(C)oc2C)c1C	i	nt	i	i
Oc1ccc(-c2nc(-c3ccc(O)c(O)c3)cs2)cc1	?	79µM	i	i
CC(C)C(=O)Nc1ccc(NC(=O)c2cccs2)cn1	45µM	i	i	i
CSCCC1NC(=O)NC1=O (configuration not stated)	nt	i	i	i
CCOC(=O)C1CCCN(c2c(NCCCN(CC)c3cccc(C)c3)c(=O)c2=O)C1 (configuration not stated)	i	i	24µM	i
O=C(CSc1nnc(SCc2cccc3ccccc23)s1)Nc1ccc(C(=O)O)cc1	i	i	24µM	i
CC1CCN(C(=S)c2ccc([N+](=O)[O-])cc2)CC1	?	45µM	24µM	?
CCOc1ccc(N(CC)C(=O)c2cc3c(s2)-c2ccccc2OC3)cc1	i	nt	nt	i
CCOc1cccc(N(C(=O)C2COc3ccccc3O2)C(C(=O)NC2CCCCC2)c2ccc(O)cc2)c1 (configuration not stated)	i	i	i	i
Cc1nn(-c2ccc(Cl)cc2Cl)c(C)c1C(=O)O	i	i	i	i
Clc1cccc(Cl)c1C[n+]1ccc2ccccc2c1	i	i	i	i
CCCCNC(=O)c1sc(=S)n(-c2ccccc2OC)c1N	?	44.7µM	26.7µM	i
O=C1NC(=O)/C(=C\c2ccccc2OCc2ccccc2)S1	?	i	?	i
COc1cc(CNc2ccc(N3CCCC3)cc2)ccc1OCc1ccccc1F	nt	i	i	79.4µM
O=C(CCNC(=O)c1ccco1)NC(Cc1c[nH]c2ccccc12)C(=O)O (configuration not stated)	i	nt	i	i
C=C(C)C(=O)Nc1cccc(C2=NOC3(C2)C[C@@H](C(N)=O)N(C(=O)c2ccc(Cl)cc2)C3)c1 (some centres not stated)	nt	i	23.8µM	i
C[C@H](CO)N1C[C@H](C)[C@@H](CN(C)CC2CCCCC2)Oc2c(NC(=O)Cc3ccccc3)cccc2C1=O	i	nt	19µM	?
Cc1cccnc1NC(=S)NCc1ccco1	?	15.8µM	i	i
CCc1nnc(NC(=O)c2cc(-c3ccc(C)o3)nc3ccccc23)s1	6.3µM	nt	?	i
SMILES	12-LOX inh	Sfp PPTase inh	PLK1 PBD block	VDR inhibitor
Cc1ccccc1-c1cc(N(C)Cc2ccco2)ncn1	i	i	nt	44.7µM
COc1ccc(C2=NN(C(=O)CSc3nc4ncc(Cl)cc4[nH]3)C(c3ccco3)C2)cc1 (configuration not stated)	?	i	i	i
CC(CNC(=O)c1cncc(O)c1)NC(=O)c1cncc(O)c1 (configuration not stated)	?	79µM	i	i
CC1CCCCN1C(=O)CSc1nc(-c2ccccc2)cn1N (configuration not stated)	i	i	23.8µM	?
CCOC(=O)c1cc(C#N)c(SCC(=O)c2cc(C#N)c(SC)nc2C)[nH]c1=O	?	32µM	?	?
Cc1nc(N=Nc2cc([N+](=O)[O-])ccc2Cl)c(COP(=O)(O)O)c(C=O)c1O	11µM	i	nt	45µM
CCOC(=O)c1cc(-c2ccccc2)n(CC(=O)Nc2cc(OC)cc(OC)c2)c1C	i	?	i	i
CCN(CC)CC(=O)Nc1c2c(nc3ccccc13)N(C)CC2	i	?	i	i
CNc1nc(C(=O)O)nc(N2CCOCC2)n1	i	56µM	i	i
COc1cc(/C=C2\SC(=O)N(CC(=O)Nc3ccc(C)cc3)C2=O)cc(Cl)c1OCC(=O)O	i	i	15µM	?
O=C(CN1C(=O)COc2ccc(S(=O)(=O)Nc3ccccc3)cc21)Nc1cccc(Cl)c1	i	nt	nt	i
COc1ccc(CN2CCC(N3CC(C)OC(C)C3)CC2)c(OC)c1 (configuration not stated)	?	i	i	i
Cc1ccc(-c2ccc3ccccc3n2)c(C)c1	i	nt	nt	nt
CC(=O)c1cnc(-c2ccccn2)s1	i	i	21µM	i
Cn1[nH]c(C(F)(F)F)c(C=NCc2ccc(Cl)cc2)c1=O	i	i	i	i
COc1ccccc1Oc1nc2c(c(=O)n(Cc3ccccc3F)c(=O)n2C)n1C	i	8.9µM	i	i
Cc1ccc(NC(=O)CCNC(=O)c2ccc(Br)cc2)cc1S(=O)(=O)N1CCOCC1	i	nt	i	i
CCOC(=O)c1sc(NC(=O)c2ccccc2)cc1C	i	i	i	i
O=C(CCN1C(=O)/C(=C/c2ccc(Cl)cc2)SC1=S)Nc1cccc(C(=O)O)c1	i	i	?	i
O=C(N/N=C/c1ccco1)c1ccccn1	i	50.1µM	i	i
COc1cc(/C=N/N=C(N)N)ccc1OCc1ccccc1Cl	?	25.1µM	i	i
N#Cc1ccc(C(C(=O)Nc2ccc3c(c2)OCCO3)n2c(=O)c(-c3ccco3)nc3ccccc32)cc1 (configuration not stated)	i	nt	i	nt
Cc1nc2sc(C(c3ccco3)N3CCC(C)CC3)c(O)n2n1 (configuration not stated)	i	16µM	i	i
COc1ccc(OC)c(NC(=O)CSCc2ccc(Cl)c(Cl)c2)c1	i	nt	nt	nt
Cc1ccc(NC(=O)CSc2ccc(Br)cc2)cc1S(=O)(=O)N1CCOCC1	i	nt	12µM	i
SMILES	12-LOX inh	Sfp PPTase inh	PLK1 PBD block	VDR inhibitor
Cc1ncsc1CCC(=O)N1CCCC(C(=O)c2ccc3c(c2)OCO3)C1 (configuration not stated)	i	i	i	i
CC(Nc1ccc(N2CCOCC2)cc1)c1nc2scc(-c3cccs3)c2c(=O)[nH]1 (configuration not stated)	35µM	nt	nt	nt
COc1ccccc1NC(=O)CCn1c(=S)oc2ccccc21	?	i	i	i
CN(Cc1ccc2c(c1)CN(C(=O)c1cccc(N(C)C)c1)CCO2)Cc1cc(C2CC2)n[nH]1	i	nt	nt	nt
CC(=O)N1CC[n+]2c(-c3ccc(Cl)cc3Cl)csc21	?	31.6µM	?	39.8µM
COc1cc(OC)cc(C(=O)NCCSC2CCCCC2)c1	i	i	i	i
CCc1ccccc1NC(=O)c1ccc(=O)n(Cc2ccc(F)cc2)c1	i	nt	nt	i
CC1CN(Cc2ccccc2)C(=O)N(c2ccccc2)C1=O (configuration not stated)	i	nt	i	i
Cc1ccc(NC(=O)CS(=O)(=O)c2cn(CC(=O)N3CCOCC3)c3ccccc23)cc1	i	i	i	i
COc1ccc(C2N(c3ccccc3)C(=O)C2(F)F)cc1OC (configuration not stated)	?	i	i	i
COc1ccc(/C=N/Nc2nc(=O)[nH]nc2C)cc1[N+](=O)[O-]	i	?	i	i
